Measurements: PubChem BioAssay (NCATS)
Results filed as inconclusive are left out. Entries that show only a call come without a potency. Calls of active or inactive are those of the source. Calls come from the whole dose curve; as a rule, active = well fitted inhibition curve with a large enough effect; inconclusive = small, poorly fitted or top-dose-only effect; inactive = no such curve, though single readings can be large or run the other way.

Biological target: Rap guanine nucleotide exchange factor 4 (Homo sapiens) (UniProt Q8WZA2)
Sequence (Q8WZA2 whole entry, looked up): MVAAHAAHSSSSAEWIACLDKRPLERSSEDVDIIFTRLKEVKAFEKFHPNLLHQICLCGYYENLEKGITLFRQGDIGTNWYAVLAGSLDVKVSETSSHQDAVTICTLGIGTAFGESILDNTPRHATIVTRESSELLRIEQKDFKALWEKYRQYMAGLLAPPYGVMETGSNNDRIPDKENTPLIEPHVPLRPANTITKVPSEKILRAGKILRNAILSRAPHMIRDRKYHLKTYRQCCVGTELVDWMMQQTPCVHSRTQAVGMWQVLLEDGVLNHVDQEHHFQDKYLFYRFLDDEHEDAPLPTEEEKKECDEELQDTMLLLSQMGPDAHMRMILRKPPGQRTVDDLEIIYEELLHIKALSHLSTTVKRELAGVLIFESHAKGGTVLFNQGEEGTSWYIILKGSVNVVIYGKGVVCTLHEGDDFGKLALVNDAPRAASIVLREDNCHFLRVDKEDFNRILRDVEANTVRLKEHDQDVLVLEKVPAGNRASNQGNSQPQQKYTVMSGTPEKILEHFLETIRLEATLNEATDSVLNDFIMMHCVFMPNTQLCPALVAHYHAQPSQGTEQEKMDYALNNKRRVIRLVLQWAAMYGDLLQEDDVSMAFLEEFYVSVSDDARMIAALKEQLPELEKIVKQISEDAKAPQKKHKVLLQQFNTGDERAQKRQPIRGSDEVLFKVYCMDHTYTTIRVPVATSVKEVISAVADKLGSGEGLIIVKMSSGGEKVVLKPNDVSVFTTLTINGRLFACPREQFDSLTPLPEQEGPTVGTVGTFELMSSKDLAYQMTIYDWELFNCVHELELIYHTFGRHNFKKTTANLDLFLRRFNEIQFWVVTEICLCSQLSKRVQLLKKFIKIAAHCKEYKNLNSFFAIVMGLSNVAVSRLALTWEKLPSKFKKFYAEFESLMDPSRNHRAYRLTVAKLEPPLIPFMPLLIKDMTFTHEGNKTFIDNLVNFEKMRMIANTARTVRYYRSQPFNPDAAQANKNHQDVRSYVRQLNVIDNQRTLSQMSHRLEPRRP
Experiment: Confirmatory qHTS for antagonist of cAMP-regulated guanine nucleotide exchange factor 4 (EPAC2) (AID 1645885); note: nearly all actives have a fitted effect of over 25% in size
Conditions: EPAC2 Rap1B-BODIPY-GDP exchange fluorescence, biochemical; series mostly up to 12.7 µM
Potency is the fitted concentration of half-maximal effect.

Row | Structure (SMILES) | Potency
1 | CCOC(=O)C1(C)C=C(Nc2ccc(C(N)=O)cc2)C(=O)N1c1ccccc1 (stereo not given) | 10.7 µM (active)
2 | COc1cccc(/C=N/Nc2ccc(S(=O)(=O)Nc3ccccc3C(=O)O)cc2[N+](=O)[O-])c1O | inactive
3 | Cc1ccc(NS(=O)(=O)c2cccc3cccnc23)c(Cl)c1 | inactive
4 | NC(N)=N/N=C/c1ccc(OCc2ccc(Cl)cc2Cl)cc1 | inactive
5 | CC(=O)N1CCc2nc3sc(C(=O)c4ccc(F)cc4)c(N)c3c(C(F)(F)F)c2C1 | inactive
6 | CC1(C)CC2CC(C)(CN2C(=O)c2cc(-c3ccccc3O)on2)C1 (stereo not given) | inactive
7 | O=C(O)c1ccc(Nc2nc(-c3cc4ccccc4oc3=O)cs2)cc1O | inactive
8 | COc1ccc(/C(O)=C/c2nc3ccccc3n(-c3ccccc3)c2=O)cc1 | 75.7 µM (active)
9 | COC(/C(=N/O)c1ccc(Cl)cc1)c1ccccc1 (stereo not given) | inactive
10 | COc1ccc(CCn2c(O)cc3nn(-c4nc5ccccc5s4)c(=O)c-3c2C)cc1 | inactive
11 | COc1ccc(CN(Cc2ccco2)C(=O)c2ccccc2F)cc1 | inactive
12 | O=C(CSc1ncnc2[nH]ncc12)Nc1cccc(Oc2ccccc2)c1 | inactive
13 | CCOc1cc(/C=C2\SC(=Nc3ccc(CC)cc3)NC2=O)ccc1OCC(=O)O | inactive
14 | S=c1[nH]nc(-c2cc(-c3ccccc3)n[nH]2)n1/N=C/c1ccc(Cl)c(Cl)c1 | inactive
15 | CC1=CC(=C(C#N)c2nc3ccccc3s2)C=C(C)N1Cc1ccco1 | inactive
16 | COc1ccc(C(=O)NCCn2cc(SCC(=O)NCCc3ccc(OC)c(OC)c3)c3ccccc32)cc1 | inactive
17 | O=c1oc2c3c(ccc2c2ccccc12)OCN(Cc1cccc(Cl)c1)C3 | inactive
18 | COc1cc(/C=C2\CCn3c2nc2cc(C(=O)O)ccc2c3=O)ccc1OC(F)F | inactive
19 | O=[N+]([O-])c1ccc(NS(=O)(=O)c2ccccc2)c(Cl)c1 | inactive
20 | CC(/C=C1\SC(=S)N(c2ccc(C(=O)O)cc2)C1=O)=C\c1ccccc1 | inactive

Row | Structure (SMILES) | Potency
21 | O=c1oc2ccc(Cl)cc2nc1/C=C(\O)c1cccs1 | inactive
22 | COc1ccc(C(=O)c2ccc(Br)cc2)c(OC)c1OC | 6.01 µM (active)
23 | COc1ccc2c(c1)C(SCC(=O)NCCc1ccc(Cl)cc1)CC(C)(C)O2 (stereo not given) | inactive
24 | CCOc1ccc(/C=C2\SC(=S)N(NS(=O)(=O)c3ccccc3)C2=O)cc1OC | 37.9 µM (active)
25 | CCOC(=O)c1c(CSc2ccccc2)n(C)c2cc(Br)c(OCC(O)CNC(CO)(CO)CO)cc12 (stereo not given) | 26.9 µM (active)
26 | COc1cc2ccccc2cc1C(=O)NC(=S)Nc1cccc(C(=O)O)c1 | inactive
27 | COc1cc2cc(Oc3ccc4ccc(=O)oc4c3)c(=O)oc2cc1O | inactive
28 | Cc1cc(Br)cn2c(Cc3ccsc3)c(-c3ccco3)nc12 | inactive
29 | O=C(O)COc1ccccc1/C=N/Nc1ccc(S(=O)(=O)Nc2ccc(Cl)cc2)cc1[N+](=O)[O-] | inactive
30 | O=C(O)CC/C(=C\c1cccc(NC(=O)c2ccccc2Cl)c1)c1nc2ccccc2s1 | inactive
31 | CNc1ccc(/C=C(\CCC(=O)O)c2nc3ccccc3s2)cc1[N+](=O)[O-] | inactive
32 | Cc1cc2nc3c(=O)n(Cc4ccccc4)c(=O)[nH]c3nc2cc1N | inactive
33 | Cc1c(CCC(=O)O)c(=O)oc2cc(OCc3ccccc3Br)ccc12 | 84.9 µM (active)
34 | CCc1ccc(N=C2NC(=O)/C(=C/c3ccc(OCC(=O)O)cc3)S2)cc1 | inactive
35 | Cn1c(SCC(=O)Nc2cccc(C(=O)O)c2)nnc1-c1cc2cc(Br)ccc2o1 | inactive
36 | CC1(Cc2cc(Cl)ccc2C(F)(F)F)C(=O)Nc2c(Cl)cccc21 (stereo not given) | 30.1 µM (active)
37 | O=C(N/N=C/c1ccc(O)c(O)c1)C1c2ccccc2Oc2ccccc21 | inactive
38 | CC(C)(C)CNC(=O)c1cccc2c1C(=O)c1ccc(-c3cc4ccccc4o3)cc1S2(=O)=O | inactive
39 | COc1cc(/C=C2\SC(=Nc3ccccc3)N(CCc3c[nH]c4ccccc34)C2=O)ccc1OC(C)C(=O)O (stereo not given) | inactive
40 | CCOC(=O)c1cc(-c2ccc(/C=C3/C(=O)N(c4ccc(C(=O)O)cc4)N=C3C)o2)ccc1Cl | inactive
